{"source": "the supplement of paper PMC8728848", "test_in_all_cases": "glycan array binding signal (z-score within array); higher = stronger binding", "conditions_in_all_cases": "glycan notation: IUPAC condensed, linker removed", "key": {"[1]": {"molecular_target": "Fuc(a1-2)Gal(b1-3)GalNAc(a1-3)[Fuc(a1-2)]Gal(b1-4)Glc", "method_in_brief": "(§1)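 Arrays were curated from the Consortium for Functional Glycomics database, 3228 in total, and kept only where the protein sequence was available. Binding is expressed as a within-array Z-score. This score was averaged across arrays of the same protein sequence at different concentrations or buffers and across linkers, and negative values can be read as non-binding.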"}, "[2]": {"molecular_target": "Fuc(a1-2)Gal(b1-3)GalNAc(b1-3)Gal", "method_in_brief": "as §1"}, "[3]": {"molecular_target": "Fuc(a1-2)Gal(b1-4)GlcNAc", "method_in_brief": "as §1"}, "[4]": {"molecular_target": "Fuc(a1-2)Gal(b1-4)GlcNAc(b1-6)GalNAc", "method_in_brief": "as §1"}, "[5]": {"molecular_target": "Fuc(a1-2)[Gal(a1-3)]Gal(b1-3)GlcNAc(b1-3)GalNAc", "method_in_brief": "as §1"}, "[6]": {"molecular_target": "Fuc(a1-2)[GalNAc(a1-3)]Gal(b1-4)Glc", "method_in_brief": "as §1"}, "[7]": {"molecular_target": "Fuc(a1-2)[GalNAc(b1-3)]Gal", "method_in_brief": "as §1"}, "[8]": {"molecular_target": "Fuc(a1-3)[Gal(b1-4)]GlcNAc(b1-2)Man(a1-3)[Fuc(a1-3)[Gal(b1-4)]GlcNAc(b1-2)Man(a1-6)]Man(b1-4)GlcNAc(b1-4)GlcNAc", "method_in_brief": "as §1"}, "[9]": {"molecular_target": "Gal(a1-3)Gal(b1-3)GlcNAc(b1-3)GalNAc", "method_in_brief": "as §1"}, "[10]": {"molecular_target": "Gal(b1-3)GlcNAc(a1-6)Gal(b1-4)GlcNAc", "method_in_brief": "as §1"}, "[11]": {"molecular_target": "Gal(b1-3)GlcNAc(b1-3)Gal(b1-4)Glc", "method_in_brief": "as §1"}, "[12]": {"molecular_target": "Gal(b1-3)GlcNAc(b1-3)Gal(b1-4)GlcNAc(b1-6)[Gal(b1-3)GlcNAc(b1-3)]Gal(b1-4)Glc", "method_in_brief": "as §1"}, "[13]": {"molecular_target": "Gal(b1-3)GlcNAc(b1-6)[Gal(b1-3)]GalNAc", "method_in_brief": "as §1"}, "[14]": {"molecular_target": "Gal(b1-3)[GlcNAc(b1-6)]GalNAc", "method_in_brief": "as §1"}, "[15]": {"molecular_target": "Gal(b1-4)GlcNAc(b1-2)[Gal(b1-4)GlcNAc(b1-4)]Man(a1-3)[GlcNAc(b1-4)][Gal(b1-4)GlcNAc(b1-2)[Gal(b1-4)GlcNAc(b1-6)]Man(a1-6)]Man(b1-4)GlcNAc(b1-4)GlcNAc", "method_in_brief": "as §1"}, "[16]": {"molecular_target": "Gal(b1-4)GlcNAc(b1-2)[Gal(b1-4)GlcNAc(b1-6)]Man(a1-6)[Gal(b1-4)GlcNAc(b1-2)Man(a1-3)]Man(b1-4)GlcNAc(b1-4)[Fuc(a1-6)]GlcNAc", "method_in_brief": "as §1"}, "[17]": {"molecular_target": "Gal(b1-4)GlcNAc(b1-3)Gal(b1-3)GlcNAc", "method_in_brief": "as §1"}, "[18]": {"molecular_target": "Gal(b1-4)GlcNAc(b1-3)Gal(b1-4)Glc", "method_in_brief": "as §1"}, "[19]": {"molecular_target": "Gal(b1-4)GlcNAc(b1-3)Gal(b1-4)GlcNAc(b1-2)Man(a1-3)[Gal(b1-4)GlcNAc(b1-3)Gal(b1-4)GlcNAc(b1-2)Man(a1-6)]Man(b1-4)GlcNAc(b1-4)[Fuc(a1-6)]GlcNAc", "method_in_brief": "as §1"}, "[20]": {"molecular_target": "Gal(b1-4)GlcNAc(b1-3)Gal(b1-4)GlcNAc(b1-3)Gal(b1-4)GlcNAc(b1-2)Man(a1-3)[Gal(b1-4)GlcNAc(b1-3)Gal(b1-4)GlcNAc(b1-3)Gal(b1-4)GlcNAc(b1-2)Man(a1-6)]Man(b1-4)GlcNAc(b1-4)[Fuc(a1-6)]GlcNAc", "method_in_brief": "as §1"}, "[21]": {"molecular_target": "Gal(b1-4)GlcNAc(b1-3)Gal(b1-4)GlcNAc(b1-3)Gal(b1-4)GlcNAc(b1-3)Gal(b1-4)GlcNAc(b1-2)Man(a1-3)[Gal(b1-4)GlcNAc(b1-3)Gal(b1-4)GlcNAc(b1-3)Gal(b1-4)GlcNAc(b1-3)Gal(b1-4)GlcNAc(b1-2)Man(a1-6)]Man(b1-4)GlcNAc(b1-4)[Fuc(a1-6)]GlcNAc", "method_in_brief": "as §1"}, "[22]": {"molecular_target": "Gal(b1-4)GlcNAc(b1-3)Gal(b1-4)GlcNAc(b1-3)Gal(b1-4)GlcNAc(b1-3)Gal(b1-4)GlcNAc(b1-3)Gal(b1-4)GlcNAc(b1-2)Man(a1-3)[Gal(b1-4)GlcNAc(b1-3)Gal(b1-4)GlcNAc(b1-3)Gal(b1-4)GlcNAc(b1-3)Gal(b1-4)GlcNAc(b1-3)Gal(b1-4)GlcNAc(b1-2)Man(a1-6)]Man(b1-4)GlcNAc(b1-4)[Fuc(a1-6)]GlcNAc", "method_in_brief": "as §1"}, "[23]": {"molecular_target": "Gal(b1-4)GlcNAc(b1-3)Gal(b1-4)GlcNAc(b1-3)Gal(b1-4)GlcNAc(b1-3)Gal(b1-4)GlcNAc(b1-3)Gal(b1-4)GlcNAc(b1-3)Gal(b1-4)GlcNAc(b1-2)Man(a1-3)[Gal(b1-4)GlcNAc(b1-3)Gal(b1-4)GlcNAc(b1-3)Gal(b1-4)GlcNAc(b1-3)Gal(b1-4)GlcNAc(b1-3)Gal(b1-4)GlcNAc(b1-3)Gal(b1-4)GlcNAc(b1-2)Man(a1-6)]Man(b1-4)GlcNAc(b1-4)GlcNAc", "method_in_brief": "as §1"}, "[24]": {"molecular_target": "Gal(b1-4)GlcNAc(b1-3)Gal(b1-4)GlcNAc(b1-3)[Gal(b1-4)GlcNAc(b1-3)Gal(b1-4)GlcNAc(b1-6)]GalNAc", "method_in_brief": "as §1"}, "[25]": {"molecular_target": "Gal3S(b1-4)GlcNAc6S", "method_in_brief": "as §1"}, "[26]": {"molecular_target": "GalNAc(b1-4)GlcNAc(b1-2)Man", "method_in_brief": "as §1"}}, "note": "Many of the other results were omitted from the sample, so the strongest signals are more common in it than they were."}
{"binder": "LCA (Lens culinaris), P02870 (protein) MASLQTQMISFYLIFLSILLTTIFFFKVNSTETTSFSITKFSPDQKNLIFQGDGYTTKGKLTLTKAVKSTVGRALYSTPIHIWDRDTGNVANFVTSFTFVIDAPSSYNVADEFTFFIAPVDTKPQTGGGYLGVFNSKEYDKTSQTVAVEFDTFYNAAWDPSNKERHIGIDVNSIKSVNTKSWNLQNGERANVVIAFNAATNVLTVTLTYPNSLEEENVTSYTLNEVVPLKDVVPEWVRIGFSATTGAEFAAHEVHSWSFHSELGGTSSSKQAADA", "values": [{"measurement": "glycan array binding signal (z-score)", "setting": "[1]", "result": -0.201}, {"measurement": "glycan array binding signal (z-score)", "setting": "[2]", "result": -0.218}, {"measurement": "glycan array binding signal (z-score)", "setting": "[3]", "result": -0.217}, {"measurement": "glycan array binding signal (z-score)", "setting": "[4]", "result": -0.218}, {"measurement": "glycan array binding signal (z-score)", "setting": "[5]", "result": -0.238}, {"measurement": "glycan array binding signal (z-score)", "setting": "[6]", "result": -0.232}, {"measurement": "glycan array binding signal (z-score)", "setting": "[7]", "result": -0.257}, {"measurement": "glycan array binding signal (z-score)", "setting": "[8]", "result": -0.237}, {"measurement": "glycan array binding signal (z-score)", "setting": "[9]", "result": -0.227}, {"measurement": "glycan array binding signal (z-score)", "setting": "[10]", "result": -0.211}, {"measurement": "glycan array binding signal (z-score)", "setting": "[11]", "result": -0.231}, {"measurement": "glycan array binding signal (z-score)", "setting": "[12]", "result": -0.238}, {"measurement": "glycan array binding signal (z-score)", "setting": "[13]", "result": -0.231}, {"measurement": "glycan array binding signal (z-score)", "setting": "[14]", "result": -0.238}, {"measurement": "glycan array binding signal (z-score)", "setting": "[15]", "result": -0.235}, {"measurement": "glycan array binding signal (z-score)", "setting": "[16]", "result": 4.72}, {"measurement": "glycan array binding signal (z-score)", "setting": "[17]", "result": -0.225}, {"measurement": "glycan array binding signal (z-score)", "setting": "[18]", "result": -0.205}, {"measurement": "glycan array binding signal (z-score)", "setting": "[19]", "result": 4.42}, {"measurement": "glycan array binding signal (z-score)", "setting": "[20]", "result": 4.2}, {"measurement": "glycan array binding signal (z-score)", "setting": "[21]", "result": 3.87}, {"measurement": "glycan array binding signal (z-score)", "setting": "[22]", "result": 3.85}, {"measurement": "glycan array binding signal (z-score)", "setting": "[23]", "result": -0.192}, {"measurement": "glycan array binding signal (z-score)", "setting": "[24]", "result": 0.058}, {"measurement": "glycan array binding signal (z-score)", "setting": "[25]", "result": -0.227}, {"measurement": "glycan array binding signal (z-score)", "setting": "[26]", "result": -0.199}]}
